Experimental data published in PubChem BioAssay AID1159580 (chemical genetic matrix, 2015).
In all, about 5,500 compounds went through this assay and about 2,000 (36%) were called active. Not shown: some 18% with an inconclusive outcome. Rule as the data show it: active = normalized growth mostly below about 0.91 (no sharp cut-off); inconclusive = no clear call, values can overlap the other calls; inactive = mostly above about 0.92. Some of the results follow.

Assay: chemical genetic growth profiling, strain panel (AID 1159580);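 also: tested at 20 µM; growth read once vehicle control cultures reached saturation at 30 °C; 1 = growth at the plate median or of vehicle wells; lower values mean less growth of the strain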
Details: growth OD

Measured: normalized growth

CC(Cc1ccc(O)c(O)c1)(NN)C(=O)O (centres undefined)
inactive: S. cerevisiae deletion strains, locus YJR075W, strain HOC1, active compounds read low 1.02 | S. cerevisiae deletion strains, locus YKL009W, strain mrt4, active compounds read low 0.991 | S. cerevisiae deletion strains, locus YKL068W, active compounds read low 0.997 | S. cerevisiae deletion strains, locus YKL085W, strain MDH1 (second series), active compounds read low 0.992 | S. cerevisiae deletion strains, locus YKL085W, strain MDH1, active compounds read low 0.992 | S. cerevisiae deletion strains, locus YKL160W, strain elf1, active compounds read low 1.01 | S. cerevisiae deletion strains, locus YKL190W, strain CNB1, active compounds read low 0.991 | S. cerevisiae deletion strains, locus YKR001C, strain vps1, active compounds read low 1 | S. cerevisiae deletion strains, locus YKR026C, strain gcn3, active compounds read low 0.988 | S. cerevisiae deletion strains, locus YKR091W, strain srl3, active compounds read low 1.01 | S. cerevisiae deletion strains, locus YLL001W, strain dnm1, active compounds read low 1.01 | S. cerevisiae deletion strains, locus YLL026W, active compounds read low 1.01 | S. cerevisiae deletion strains, locus YLL041C, strain sdh2, active compounds read low 1.01 | S. cerevisiae deletion strains, locus YLR027C, strain aat2, active compounds read low 1.01 | S. cerevisiae deletion strains, locus YLR039C, strain RIC1, active compounds read low 1.04 | S. cerevisiae deletion strains, locus YLR058C, strain SHM2, active compounds read low 1.01 | S. cerevisiae deletion strains, locus YLR102C, strain apc9, active compounds read low 1.02 | S. cerevisiae deletion strains, locus YLR113W, strain HOG1, active compounds read low 0.918 | S. cerevisiae deletion strains, locus YLR221C, strain rsa3, active compounds read low 1.01 | S. cerevisiae deletion strains, locus YLR258W, strain gsy2, active compounds read low 0.999 | S. cerevisiae deletion strains, locus YLR262C, strain YPT6 (second series), active compounds read low 0.978 | S. cerevisiae deletion strains, locus YLR262C, strain YPT6, active compounds read low 1.03 | S. cerevisiae deletion strains, locus YLR268W, strain sec22, active compounds read low 0.996 | S. cerevisiae deletion strains, locus YLR320W, strain mms22, active compounds read low 1.02 | S. cerevisiae deletion strains, locus YLR330W, strain CHS5, active compounds read low 1 | S. cerevisiae deletion strains, locus YLR342W, strain FKS1 (second series), active compounds read low 0.966 | S. cerevisiae deletion strains, locus YLR342W, strain FKS1, active compounds read low 0.992 | S. cerevisiae deletion strains, locus YLR357W, strain rsc2, active compounds read low 0.973 | S. cerevisiae deletion strains, locus YLR370C, strain arc18, active compounds read low 1.01 | S. cerevisiae deletion strains, locus YLR371W, strain rom2, active compounds read low 1.01 | S. cerevisiae deletion strains, locus YLR384C, strain iki3, active compounds read low 0.976 | S. cerevisiae deletion strains, locus YLR418C, strain cdc73, active compounds read low 1.07 | S. cerevisiae deletion strains, locus YML016C, strain PPZ1, active compounds read low 0.999 | S. cerevisiae deletion strains, locus YML032C, strain rad52, active compounds read low 1.01 | S. cerevisiae deletion strains, locus YML120C, strain ndi1, active compounds read low 0.99 | S. cerevisiae deletion strains, locus YML124C, strain tub3, active compounds read low 1.01 | S. cerevisiae deletion strains, locus YMR058W, strain fet3, active compounds read low 0.987 | S. cerevisiae deletion strains, locus YMR078C, strain ctf18, active compounds read low 1.02 | S. cerevisiae deletion strains, locus YMR125W, strain sto1, active compounds read low 1 | S. cerevisiae deletion strains, locus YMR129W, active compounds read low 0.997 | S. cerevisiae deletion strains, locus YMR205C, strain PFK2, active compounds read low 1.04 | S. cerevisiae deletion strains, locus YMR223W, strain ubp8, active compounds read low 0.996 | S. cerevisiae deletion strains, locus YMR231W, strain pep5, active compounds read low 1.01 | S. cerevisiae deletion strains, locus YMR263W, strain SAP30, active compounds read low 0.988 | S. cerevisiae deletion strains, locus YMR307W, strain GAS1, active compounds read low 1.05 | S. cerevisiae deletion strains, locus YNL067W, strain RPL9B, active compounds read low 0.966 | S. cerevisiae deletion strains, locus YNL071W, strain lat1, active compounds read low 0.993 | S. cerevisiae deletion strains, locus YNL183C, strain NPR1, active compounds read low 0.912 | S. cerevisiae deletion strains, locus YNL209W, strain ssb2, active compounds read low 0.993 | S. cerevisiae deletion strains, locus YNL233W, strain BNI4, active compounds read low 0.982 | S. cerevisiae deletion strains, locus YNL248C, strain rpa49, active compounds read low 1.01 | S. cerevisiae deletion strains, locus YNL250W, strain rad50, active compounds read low 1 | S. cerevisiae deletion strains, locus YNL271C, strain bni1, active compounds read low 1.01 | S. cerevisiae deletion strains, locus YNL298W, strain CLA4, active compounds read low 1.02 | S. cerevisiae deletion strains, locus YNL307C, strain MCK1, active compounds read low 1.02 | S. cerevisiae deletion strains, locus YNL322C, strain KRE1 (second series), active compounds read low 1 | S. cerevisiae deletion strains, locus YNL322C, strain KRE1, active compounds read low 0.999 | S. cerevisiae deletion strains, locus YNR049C, strain mso1, active compounds read low 1.01 | S. cerevisiae deletion strains, locus YNR052C, strain pop2, active compounds read low 1.01 | S. cerevisiae deletion strains, locus YOL006C, strain TOP1, active compounds read low 0.989 | S. cerevisiae deletion strains, locus YOL012C, strain htz1 0.764 | S. cerevisiae deletion strains, locus YOL147C, strain pex11, active compounds read low 1.01 | S. cerevisiae deletion strains, locus YOR001W, strain rrp6, active compounds read low 0.987 | S. cerevisiae deletion strains, locus YOR061W, strain CKA2, active compounds read low 1 | S. cerevisiae deletion strains, locus YOR069W, strain VPS5, active compounds read low 1.03 | S. cerevisiae deletion strains, locus YOR070C, strain gyp1, active compounds read low 1 | S. cerevisiae deletion strains, locus YOR080W, strain dia2, active compounds read low 1 | S. cerevisiae deletion strains, locus YOR083W, strain WHI5, active compounds read low 0.996 | S. cerevisiae deletion strains, locus YOR106W, strain vam3, active compounds read low 0.984 | S. cerevisiae deletion strains, locus YOR136W, strain idh2, active compounds read low 1.01 | S. cerevisiae deletion strains, locus YOR144C, strain elg1, active compounds read low 1 | S. cerevisiae deletion strains, locus YOR184W, strain ser1, active compounds read low 1.03 | S. cerevisiae deletion strains, locus YOR231W, strain MKK1, active compounds read low 0.955 | S. cerevisiae deletion strains, locus YOR265W, strain rbl2, active compounds read low 0.993 | S. cerevisiae deletion strains, locus YOR270C, strain vph1, active compounds read low 1.11 | S. cerevisiae deletion strains, locus YOR290C, strain snf2, active compounds read low 1 | S. cerevisiae deletion strains, locus YOR316C, strain cot1, active compounds read low 1.01 | S. cerevisiae deletion strains, locus YPL051W, strain arl3, active compounds read low 0.991 | S. cerevisiae deletion strains, locus YPL055C, strain LGE1, active compounds read low 0.926 | S. cerevisiae deletion strains, locus YPL078C, strain atp4, active compounds read low 0.991 | S. cerevisiae deletion strains, locus YPL106C, strain sse1, active compounds read low 0.918 | S. cerevisiae deletion strains, locus YPL240C, strain hsp82, active compounds read low 1 | S. cerevisiae deletion strains, locus YPL256C, strain CLN2, active compounds read low 0.968 | S. cerevisiae deletion strains, locus YPR119W, strain clb2, active compounds read low 1.01 | S. cerevisiae deletion strains, locus YPR141C, strain kar3, active compounds read low 0.999 | S. cerevisiae deletion strains, locus YPR163C, strain tif3, active compounds read low 1.01 | S. cerevisiae deletion strains, locus YPR167C, strain met16, active compounds read low 1.02 | S. cerevisiae deletion strains, strain wtn01, active compounds read low 1.01 | S. cerevisiae strains, strain wild type, active compounds read low 0.988
